Test results as given in PubChem BioAssay (NCATS).
Records with an inconclusive call do not appear. Calls of active or inactive are those of the source. Calls follow the shape of the dose curve; as a rule, active = well fitted activation curve with a large enough effect in the main read-out, with a control signal flat (not every such curve was filed as active); inconclusive = small, poorly fitted or top-dose-only effect, or effect the other way, or a change in a side signal; inactive = flat fitted curve, though single readings scatter.

What follows are compounds tested against 3',5'-cyclic-AMP phosphodiesterase 4B (Homo sapiens) (UniProt Q07343) (assay: qHTS Assay for Inhibitors of PDE-IV (AID 607)). Details: HEK293 ACTOne CNG channel cells, membrane potential fluorescence; series mostly up to 22.9 µM.
Chain of 3',5'-cyclic-AMP phosphodiesterase 4B (Homo sapiens) (Q07343 whole entry, looked up): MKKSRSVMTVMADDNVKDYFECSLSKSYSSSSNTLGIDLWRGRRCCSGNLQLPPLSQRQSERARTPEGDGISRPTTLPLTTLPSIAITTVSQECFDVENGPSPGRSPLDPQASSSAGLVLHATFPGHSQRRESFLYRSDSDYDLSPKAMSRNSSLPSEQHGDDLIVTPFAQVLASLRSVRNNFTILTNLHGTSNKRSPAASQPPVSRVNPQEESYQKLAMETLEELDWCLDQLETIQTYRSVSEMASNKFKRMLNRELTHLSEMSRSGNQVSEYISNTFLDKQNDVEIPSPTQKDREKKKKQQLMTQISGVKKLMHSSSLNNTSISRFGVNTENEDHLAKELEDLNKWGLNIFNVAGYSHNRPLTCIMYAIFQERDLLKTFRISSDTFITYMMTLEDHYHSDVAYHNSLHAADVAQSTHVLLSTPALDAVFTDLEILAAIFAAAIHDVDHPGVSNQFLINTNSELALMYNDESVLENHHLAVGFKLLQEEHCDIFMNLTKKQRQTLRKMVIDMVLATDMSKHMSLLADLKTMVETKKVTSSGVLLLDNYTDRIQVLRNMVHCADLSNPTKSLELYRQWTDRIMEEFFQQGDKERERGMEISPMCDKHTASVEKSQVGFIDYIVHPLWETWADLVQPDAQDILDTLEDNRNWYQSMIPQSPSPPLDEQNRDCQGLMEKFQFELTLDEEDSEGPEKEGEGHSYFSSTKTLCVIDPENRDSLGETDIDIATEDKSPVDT
In short: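 The readout is membrane depolarisation from a cAMP-sensing CNG channel, detected with a potential dye at ex 535/em 590. Cells were HEK293-derived (endogenous PDE-IV) at 1000 cells/well, titrated up to 22.9 uM final.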
With `CN=C(N)NCCC[C@H](N)C(=O)O` the outcome was “inactive”. `CN1CCc2cccc3c2[C@H]1Cc1ccc(O)c(O)c1-3` was tested, and the outcome was “inactive”. With `O=C1C(=O)c2ccccc2C(O)=C1C1CCC(c2ccc(Cl)cc2)CC1` (stereo not given) the outcome was “inactive”. With `COc1cc(C)nc(-n2nc(C)cc2OC)n1` the outcome was “inactive”. For `CCN(CC)CCNC(=O)COc1ccc(OC)cc1`, the outcome was “inactive”. For `O=C1C(O)=C(O)C(=O)C(O)=C1O`, the outcome was “inactive”. In the case of `CCCc1ncc(C[n+]2ccccc2C)c(N)n1`, the outcome is reported as “inactive”. With `COc1cc(C(=O)NCc2ccc(OCCN(C)C)cc2)cc(OC)c1OC` the outcome was “inactive”. For `C[N+]1(C)CCC(=C(c2ccccc2)c2ccccc2)CC1`, the outcome was “inactive”. For `Nc1ccc(S(=O)(=O)Nc2cnc3ccccc3n2)cc1`, the outcome was “inactive”. `NS(=O)(=O)Cc1noc2ccccc12` was tested, and the outcome was “inactive”. With `CNCCc1ccccn1` the outcome was “inactive”. `CN1CCC(OC(c2ccccc2)c2ccccc2)CC1` was tested, and the outcome was “inactive”. With `CCN(CC)CCNc1ccc(CO)c2sc3ccccc3c(=O)c12` the outcome was “inactive”. In the case of `CC[C@H](c1ccc(O)cc1)[C@@H](CC)c1ccc(O)cc1`, the outcome is reported as “inactive”. In the case of `c1ccc(CC2=NCCN2)cc1`, the outcome is reported as “inactive”. In the case of `O=C(O)CCc1nc2ccccc2[nH]1`, the outcome is reported as “inactive”. With `Cl/C(=C\n1cncn1)c1ccc(Cl)cc1Cl` the outcome was “inactive”. In the case of `NC(N)=NCc1cccc(I)c1`, the outcome is reported as “inactive”. `NS(=O)(=O)c1cc(C(=O)O)cc(N2CCCC2)c1Oc1ccccc1` was tested, and the outcome was “inactive”. With `CCc1cc(Cl)c(OC)c(C(=O)NC[C@@H]2CCCN2CC)c1O` the outcome was “inactive”. `COc1cc(NS(=O)(=O)c2ccc(N)cc2)ncn1` was tested, and the outcome was “inactive”. In the case of `N=C(N)N1CCc2ccccc2C1`, the outcome is reported as “inactive”. In the case of `Nc1ccc(C(=O)NCC(=O)O)cc1`, the outcome is reported as “inactive”. For `COc1ccc(C(=O)c2ccccc2O)c(O)c1`, the outcome was “inactive”.
